Measurements: the supplement of paper PMC10849652
The full data set covers some 7,900 targets. This sample favours those with a hit. About 0.6% of all pairs of compound and target were hits. A number with no mark means an inactive call.

What was measured:
Experiment in all cases: log2 fold change, soluble protein after heating vs DMSO (PISA); higher = thermal stabilisation; K562 cells, 10 uM, 30 min; active = over 0.2 and 3.5 SD of the protein, either way, in both replicates (recomputed)
[1] = compound: NC(=O)Nc1cc(-c2cccc(F)c2)sc1C(=O)N[C@H]1CCCNC1
Procedure, shortened: (§1)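 K562 cells (2×10^6 cells/mL) were treated with 10 μM compound for 30 min, and aliquots were heated for 3 min over 48°C-58°C. Pooled aliquots were extracted in PBS with 0.5% NP-40 at 4°C, and the supernatant after 21,000xg for 90 min was measured by TMTpro 16plex LC-MS/MS with channel sums equalised. Reported thermal stability, relative to control samples and from duplicates, is a log2 fold change.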

[2] = compound: NC(=O)c1cnc(N[C@@H]2CCCC[C@@H]2N)nc1Nc1cccc(-n2nccn2)c1
Procedure, shortened: as §1

[3] = compound: NC1(c2ccc(-c3nc4ccn5c(=O)[nH]nc5c4cc3-c3ccccc3)cc2)CCC1
Procedure, shortened: as §1

[4] = compound: NCC(=O)Nc1ccc(-n2nc(C(F)(F)F)cc2-c2ccc3c(ccc4ccccc43)c2)cc1
Procedure, shortened: as §1

entinostat = compound: Nc1ccccc1NC(=O)c1ccc(CNC(=O)OCc2cccnc2)cc1 [entinostat]
Procedure, shortened: as §1

vorinostat = compound: O=C(CCCCCCC(=O)Nc1ccccc1)NO [vorinostat]
Procedure, shortened: as §1

citarinostat = compound: O=C(CCCCCCNC(=O)c1cnc(N(c2ccccc2)c2ccccc2Cl)nc1)NO [citarinostat]
Procedure, shortened: as §1

silmitasertib = compound: O=C(O)c1ccc2c(c1)nc(Nc1cccc(Cl)c1)c1ccncc12 [silmitasertib]
Procedure, shortened: as §1

[5] = compound: O=C1NC(=O)C(c2cnc3ccccn23)=C1c1cn2c3c(cc(F)cc13)CN(C(=O)N1CCCCC1)CC2
Procedure, shortened: as §1

[6] = compound: c1cc(OCCN2CCCCC2)cc(-c2n[nH]c3ccc(-c4nnc[nH]4)cc23)c1
Procedure, shortened: as §1

entospletinib = compound: c1cn2cc(-c3ccc4cn[nH]c4c3)nc(Nc3ccc(N4CCOCC4)cc3)c2n1 [entospletinib]
Procedure, shortened: as §1

Chain of UniProt Q92851 (Q92851 whole entry, looked up): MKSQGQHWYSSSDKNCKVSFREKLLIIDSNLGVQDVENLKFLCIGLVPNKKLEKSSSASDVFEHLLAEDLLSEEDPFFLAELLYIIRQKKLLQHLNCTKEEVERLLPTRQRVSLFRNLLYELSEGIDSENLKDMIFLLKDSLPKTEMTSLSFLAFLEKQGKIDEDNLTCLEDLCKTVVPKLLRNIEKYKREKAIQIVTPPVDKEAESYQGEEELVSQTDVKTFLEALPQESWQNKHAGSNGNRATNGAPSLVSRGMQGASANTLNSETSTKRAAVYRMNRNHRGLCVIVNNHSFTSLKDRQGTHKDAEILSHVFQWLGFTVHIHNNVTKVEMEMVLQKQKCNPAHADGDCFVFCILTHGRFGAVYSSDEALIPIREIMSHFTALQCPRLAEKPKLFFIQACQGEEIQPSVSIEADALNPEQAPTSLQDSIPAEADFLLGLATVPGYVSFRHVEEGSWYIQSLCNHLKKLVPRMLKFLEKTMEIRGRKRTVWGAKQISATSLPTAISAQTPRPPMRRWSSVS
Chain of UniProt P51911 (P51911 whole entry, looked up): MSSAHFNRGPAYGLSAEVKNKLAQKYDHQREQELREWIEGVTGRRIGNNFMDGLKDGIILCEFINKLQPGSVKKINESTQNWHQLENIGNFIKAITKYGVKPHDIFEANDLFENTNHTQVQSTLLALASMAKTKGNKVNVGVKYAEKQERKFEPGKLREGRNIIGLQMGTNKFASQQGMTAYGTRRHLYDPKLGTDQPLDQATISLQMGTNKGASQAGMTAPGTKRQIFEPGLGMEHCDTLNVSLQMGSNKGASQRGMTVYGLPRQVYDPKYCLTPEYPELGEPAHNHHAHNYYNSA
Chain of UniProt Q00535 (Q00535 whole entry, looked up): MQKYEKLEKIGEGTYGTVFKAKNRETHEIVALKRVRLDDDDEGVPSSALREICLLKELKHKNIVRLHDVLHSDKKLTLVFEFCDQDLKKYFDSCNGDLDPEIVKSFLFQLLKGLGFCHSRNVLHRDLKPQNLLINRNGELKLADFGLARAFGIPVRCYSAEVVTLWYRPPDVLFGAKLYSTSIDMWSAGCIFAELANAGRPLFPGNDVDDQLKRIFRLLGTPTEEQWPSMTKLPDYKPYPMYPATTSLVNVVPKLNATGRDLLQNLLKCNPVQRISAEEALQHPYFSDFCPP
Chain of UniProt Q96JM3 (Q96JM3 whole entry, looked up): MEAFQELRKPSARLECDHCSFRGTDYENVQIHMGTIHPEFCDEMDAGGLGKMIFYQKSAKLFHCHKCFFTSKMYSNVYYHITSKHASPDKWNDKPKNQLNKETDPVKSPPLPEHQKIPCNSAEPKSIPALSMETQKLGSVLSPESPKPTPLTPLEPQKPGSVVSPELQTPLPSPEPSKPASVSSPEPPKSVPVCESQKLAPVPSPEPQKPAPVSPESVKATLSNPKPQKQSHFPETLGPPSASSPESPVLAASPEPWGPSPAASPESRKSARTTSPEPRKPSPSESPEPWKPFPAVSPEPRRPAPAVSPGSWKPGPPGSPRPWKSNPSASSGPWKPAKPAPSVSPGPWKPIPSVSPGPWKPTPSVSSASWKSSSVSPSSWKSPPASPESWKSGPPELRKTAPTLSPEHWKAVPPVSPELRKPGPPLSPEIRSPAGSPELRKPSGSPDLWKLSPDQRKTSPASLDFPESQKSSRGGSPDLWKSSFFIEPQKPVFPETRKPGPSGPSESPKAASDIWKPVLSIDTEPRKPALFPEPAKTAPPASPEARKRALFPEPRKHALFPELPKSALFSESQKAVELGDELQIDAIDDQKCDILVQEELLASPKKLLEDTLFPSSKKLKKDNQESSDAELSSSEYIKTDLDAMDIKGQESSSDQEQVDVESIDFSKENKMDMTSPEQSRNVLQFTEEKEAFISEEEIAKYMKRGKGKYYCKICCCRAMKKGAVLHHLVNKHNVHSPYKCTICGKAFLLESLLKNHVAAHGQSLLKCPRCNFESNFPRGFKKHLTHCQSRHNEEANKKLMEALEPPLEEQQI
Chain of UniProt Q9Y5S2 (Q9Y5S2 whole entry, looked up): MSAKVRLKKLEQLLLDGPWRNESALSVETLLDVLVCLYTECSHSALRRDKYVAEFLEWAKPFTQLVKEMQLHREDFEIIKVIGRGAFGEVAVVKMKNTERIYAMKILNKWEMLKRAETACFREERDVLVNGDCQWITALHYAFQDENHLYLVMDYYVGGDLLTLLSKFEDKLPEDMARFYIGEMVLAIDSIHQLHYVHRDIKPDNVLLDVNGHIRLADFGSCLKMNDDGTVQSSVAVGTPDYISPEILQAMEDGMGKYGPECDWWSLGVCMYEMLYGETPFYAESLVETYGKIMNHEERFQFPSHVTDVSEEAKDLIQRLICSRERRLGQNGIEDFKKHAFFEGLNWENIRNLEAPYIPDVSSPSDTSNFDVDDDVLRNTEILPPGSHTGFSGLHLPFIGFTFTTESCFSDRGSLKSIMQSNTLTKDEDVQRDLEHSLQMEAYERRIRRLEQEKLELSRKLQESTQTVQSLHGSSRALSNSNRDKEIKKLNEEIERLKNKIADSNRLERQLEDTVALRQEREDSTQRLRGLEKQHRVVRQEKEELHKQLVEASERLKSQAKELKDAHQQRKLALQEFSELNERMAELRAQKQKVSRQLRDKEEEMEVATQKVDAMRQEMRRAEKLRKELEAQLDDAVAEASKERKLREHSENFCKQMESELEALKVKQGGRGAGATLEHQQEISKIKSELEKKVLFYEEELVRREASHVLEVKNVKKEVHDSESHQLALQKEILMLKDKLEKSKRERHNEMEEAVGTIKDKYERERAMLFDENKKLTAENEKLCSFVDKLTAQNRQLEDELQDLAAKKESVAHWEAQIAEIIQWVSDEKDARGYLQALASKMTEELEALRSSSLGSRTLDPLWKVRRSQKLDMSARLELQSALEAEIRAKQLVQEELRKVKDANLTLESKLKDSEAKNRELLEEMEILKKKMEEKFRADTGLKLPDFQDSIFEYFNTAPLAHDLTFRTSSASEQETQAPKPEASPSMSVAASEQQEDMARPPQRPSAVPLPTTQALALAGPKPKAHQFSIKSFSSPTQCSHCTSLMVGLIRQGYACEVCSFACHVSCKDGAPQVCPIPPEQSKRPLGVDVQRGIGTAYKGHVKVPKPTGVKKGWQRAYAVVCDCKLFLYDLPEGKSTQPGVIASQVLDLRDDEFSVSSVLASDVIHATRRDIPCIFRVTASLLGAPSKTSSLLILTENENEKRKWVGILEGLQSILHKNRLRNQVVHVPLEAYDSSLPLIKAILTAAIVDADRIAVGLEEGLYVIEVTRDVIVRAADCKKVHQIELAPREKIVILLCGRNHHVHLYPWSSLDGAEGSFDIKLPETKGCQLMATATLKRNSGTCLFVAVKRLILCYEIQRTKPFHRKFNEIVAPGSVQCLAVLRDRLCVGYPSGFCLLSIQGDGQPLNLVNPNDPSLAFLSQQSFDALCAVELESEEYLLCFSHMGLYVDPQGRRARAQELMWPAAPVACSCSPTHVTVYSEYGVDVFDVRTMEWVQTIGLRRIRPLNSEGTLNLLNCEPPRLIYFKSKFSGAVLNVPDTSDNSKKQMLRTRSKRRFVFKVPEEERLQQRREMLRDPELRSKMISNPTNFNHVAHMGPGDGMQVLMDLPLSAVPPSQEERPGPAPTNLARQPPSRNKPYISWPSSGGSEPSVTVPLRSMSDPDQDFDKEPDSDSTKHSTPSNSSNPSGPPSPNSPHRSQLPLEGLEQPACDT
Chain of UniProt Q9H9S4 (Q9H9S4 whole entry, looked up): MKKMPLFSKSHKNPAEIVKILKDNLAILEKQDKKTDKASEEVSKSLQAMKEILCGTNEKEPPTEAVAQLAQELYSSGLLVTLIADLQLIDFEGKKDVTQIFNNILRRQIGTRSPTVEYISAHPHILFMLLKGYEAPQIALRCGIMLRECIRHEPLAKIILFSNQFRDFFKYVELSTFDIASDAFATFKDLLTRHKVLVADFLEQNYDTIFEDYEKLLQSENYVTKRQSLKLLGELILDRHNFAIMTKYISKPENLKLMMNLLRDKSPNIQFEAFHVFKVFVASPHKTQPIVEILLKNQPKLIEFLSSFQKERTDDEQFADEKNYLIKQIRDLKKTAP
Chain of UniProt Q86X95 (Q86X95 whole entry, looked up): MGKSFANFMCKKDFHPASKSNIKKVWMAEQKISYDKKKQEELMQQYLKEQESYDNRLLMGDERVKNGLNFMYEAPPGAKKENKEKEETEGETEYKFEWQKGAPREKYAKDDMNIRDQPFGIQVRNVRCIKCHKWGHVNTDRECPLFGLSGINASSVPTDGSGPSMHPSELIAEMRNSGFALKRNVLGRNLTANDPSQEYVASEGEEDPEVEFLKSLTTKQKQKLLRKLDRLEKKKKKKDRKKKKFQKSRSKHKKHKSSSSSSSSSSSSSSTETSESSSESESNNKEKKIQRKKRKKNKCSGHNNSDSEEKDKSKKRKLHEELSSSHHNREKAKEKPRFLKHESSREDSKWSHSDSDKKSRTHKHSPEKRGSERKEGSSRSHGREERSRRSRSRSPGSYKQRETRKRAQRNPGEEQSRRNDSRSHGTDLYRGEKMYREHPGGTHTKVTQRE
Chain of UniProt O75208 (O75208 whole entry, looked up): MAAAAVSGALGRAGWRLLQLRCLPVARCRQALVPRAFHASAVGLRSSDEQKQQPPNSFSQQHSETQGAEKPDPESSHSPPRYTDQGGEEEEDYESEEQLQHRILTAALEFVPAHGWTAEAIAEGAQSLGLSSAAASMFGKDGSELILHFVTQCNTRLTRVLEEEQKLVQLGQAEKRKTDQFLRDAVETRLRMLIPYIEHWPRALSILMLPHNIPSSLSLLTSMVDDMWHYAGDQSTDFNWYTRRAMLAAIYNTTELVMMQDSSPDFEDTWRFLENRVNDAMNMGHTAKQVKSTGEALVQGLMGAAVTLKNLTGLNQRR
Chain of UniProt P41208 (P41208 whole entry, looked up): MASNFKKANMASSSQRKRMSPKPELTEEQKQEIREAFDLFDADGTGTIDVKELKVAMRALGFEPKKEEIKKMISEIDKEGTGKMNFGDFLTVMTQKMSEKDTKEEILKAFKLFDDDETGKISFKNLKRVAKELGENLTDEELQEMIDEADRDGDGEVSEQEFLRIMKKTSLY
Chain of UniProt P14854 (P14854 whole entry, looked up): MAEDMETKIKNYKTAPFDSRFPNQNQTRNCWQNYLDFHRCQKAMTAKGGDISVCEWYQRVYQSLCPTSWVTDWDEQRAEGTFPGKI

Target	log2 fold change [1]	log2 fold change [2]	log2 fold change [3]	log2 fold change [4]	log2 fold change (entinostat)	log2 fold change (vorinostat)	log2 fold change (citarinostat)	log2 fold change (silmitasertib)	log2 fold change [5]	log2 fold change [6]	log2 fold change (entospletinib)
CDK5 (UniProt Q00535)	-0.045	-0.01	-0.065	-0.082	0.016	0.007	0.06	0.016	-0.1	-0.05	-0.022
CNDP2 (UniProt Q96KP4)	-0.013	-0.035	-0.052	0.01	-0.015	-0.015	0.023	-0.065	-0.005	0.001	0.03
CNN1 (UniProt P51911)	-0.002	-0.07	-0.305	-0.023	0.018	-0.125	0.168	0.108	-0.008	-0.052	-0.067
CPSF7 isoform 3 (UniProt Q8N684)	-0.063	0.025	0.027	0.013	-0.023	0.01	0.001	-0.069	0.054	-0.035	-0.011
COASY isoform 2 (UniProt Q13057)	0	0.004	-0.138	-0.004	0.018	0.063	0.054	0.042	-0.004	-0.01	-0.076
CHEK1 (UniProt O14757)	0.338 (active)	-0.225	-0.209	-0.032	0.02	0.037	0.094	-0.011	-0.064	-0.276 (active)	-0.057
CDK13 (UniProt Q14004)	-0.032	-0.007	-0.063	0.042	0	0.018	0.013	-0.018	0.035	-0.196	0.065
CASP10 isoform 4 (UniProt Q92851)	-0.089	-0.058	-0.084	-0.055	-0.05	0.258	0.123	0.076	0.089	-0.13	0.06
CDK16 isoform 2 (UniProt Q00536)	-0.07	-0.091	-0.104	-0.061	-0.041	-0.044	0.061	0.201	0.845 (active)	-0.006	-0.022
CNOT1 (UniProt A5YKK6)	0	0.01	-0.075	-0.026	0.024	0.035	0.05	0.055	0.004	-0.032	0.014
CDC42BPB (UniProt Q9Y5S2)	-0.205	0.054	-0.254	-0.012	0.155	0.06	0.085	-0.087	-0.057	-0.201	-0.245
CDCA2 (UniProt Q69YH5)	-0.034	-0.096	-0.003	0.037	-0.11	0	-0.27	0.133	0.035	0.243	-0.013
CDC25B isoform 4 (UniProt P30305)	-0.04	-0.07	-0.157	0.088	0.047	0.071	0.115	0.054	0.014	-0.123	-0.013
CDK11B (UniProt P21127)	-0.114	-0.012	0.031	0.006	-0.111	0.064	-0.047	-0.061	0.072	-0.301	0.14
COX6B1 (UniProt P14854)	-0.039	-0.019	-0.146	0.007	0.085	-0.06	-0.007	-0.009	-0.126	-0.017	0.078
CHAMP1 (UniProt Q96JM3)	-0.034	-0.136	0.007	-0.031	0.001	0.137	-0.007	-0.02	-0.051	-0.078	0.002
COQ9 (UniProt O75208)	0.02	-0.002	-0.151	-0.032	0.045	0.028	-0.013	0.021	-0.103	0.008	-0.022
CETN2 (UniProt P41208)	-0.051	0.024	0.102	0.076	-0.033	-0.122	-0.1	-0.028	-0.027	-0.091	0.057
COX15 (UniProt Q7KZN9)	0.003	-0.009	-0.043	-0.013	0.004	-0.017	0.048	0.022	0.028	-0.064	-0.169
CMTR1 (UniProt Q8N1G2)	-0.022	-0.015	-0.135	-0.01	-0.025	0.026	0.002	0.004	-0.083	-0.009	-0.016
CAMKK2 (UniProt Q96RR4)	-0.088	-0.389	-0.113	-0.047	0.015	0.323	-0.144	0.128	-0.038	0.036	0.011
CFAP36 isoform 2 (UniProt Q96G28)	0.027	-0.1	-0.095	-0.152	0.023	-0.014	-0.022	0.131	-0.025	0.065	0.116
CIR1 (UniProt Q86X95)	0.014	0.061	0.309	0.018	0	-0.056	0.06	0.105	0.067	0.024	0.024
CCNDBP1 (UniProt O95273)	0.046	-0.027	-0.091	0.069	-0.036	-0.069	0.05	0.087		-0.084	0.029
CHAF1A (UniProt Q13111)	0.087	0.046	0.036		-0.141	0.121	0.005	-0.019	-0.167	-0.439 (active)	-0.126
C22orf39 (UniProt Q6P5X5)	0.093	-0.036	-0.106		0.037			0.016	0.089		
CENPE (UniProt Q02224)	0.127	0.731		0.114	-0.153	-0.238					
CAB39L (UniProt Q9H9S4)	0.035	0.083		-0.162	-0.016	-0.197	-0.093		-0.043	-0.101	0.154
